Measurements from PubChem BioAssay.
A number with no mark means an inactive call. For some assays here: Entries with a potency or affinity are not part of this list. Active and inactive are the calls of the source. Unless noted, how the calls were made is not given here.

What was measured:
[1] = antimalarial activity against Dd2 strain (AID 2302;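 active means growth inhibition above 50% at the single 2 µM test dose, taken to imply half-maximal potency below 2 µM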;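 further: 0% = DMSO untreated growth and 100% = chloroquine plus artemisinin killed control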); conditions: P. falciparum Dd2 in RBCs, LDH growth readout, 72 h; at 2 µM; hits give high values
[2] = HepG2 cytotoxicity, primary screen, cytotoxicity control for P. falciparum antimalarial project, cell-based, ATP luminescence (AID 2303;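 active means inhibition above 50%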;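 further: 0% = DMSO wells and 100% = digitonin-killed cells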); conditions: HepG2 viability, 24-48 h, at 10 µM, hits give high values
[3] = target: L-lactate dehydrogenase (Plasmodium falciparum (isolate CDC / Honduras)) (UniProt Q27743); test: PfLDH activity inhibition – cell lysate, 3D7 strain, counter-screen for P. falciparum growth inhibition project (AID 2304);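 further: 0% = vehicle and 100% = reference inhibitor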; conditions: P. falciparum 3D7 crude extract, LDH APAD/NBT absorbance; at 2 µM; hits give high values
Sequence of L-lactate dehydrogenase (Plasmodium falciparum (isolate CDC / Honduras)) (Q27743 whole entry, looked up): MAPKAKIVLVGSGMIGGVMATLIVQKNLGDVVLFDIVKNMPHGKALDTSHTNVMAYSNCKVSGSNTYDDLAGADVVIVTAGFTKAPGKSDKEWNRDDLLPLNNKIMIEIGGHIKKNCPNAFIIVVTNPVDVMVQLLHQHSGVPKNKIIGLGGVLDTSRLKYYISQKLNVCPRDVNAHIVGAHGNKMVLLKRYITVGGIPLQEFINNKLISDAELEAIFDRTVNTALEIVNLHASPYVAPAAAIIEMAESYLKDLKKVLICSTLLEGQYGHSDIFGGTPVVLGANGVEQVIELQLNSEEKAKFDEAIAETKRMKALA

[4] = inhibition of 3D7 malaria parasite growth – strain 3D7 (AID 2306);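 further: 0% = DMSO wells and 100% = chloroquine plus artemisinin control wells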; conditions: P. falciparum 3D7 erythrocytic growth, LDH absorbance, 72 h; at 2 µM; hits give high values
[5] = target: Calcium-dependent protein kinase 1 (Plasmodium falciparum (isolate 3D7)) (UniProt P62344); test: PfCDPK1 kinase inhibitors, biochemical, TCAMS library (AID 1159585; cut-off not given, nearly all actives have IC50 up to about 0.98 µM;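 further: inhibitors leave more ATP so luminescence rises with inhibition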); conditions: recombinant PfCDPK1, Kinase-Glo ATP depletion luminescence
Sequence of Calcium-dependent protein kinase 1 (Plasmodium falciparum (isolate 3D7)) (P62344 whole entry, looked up): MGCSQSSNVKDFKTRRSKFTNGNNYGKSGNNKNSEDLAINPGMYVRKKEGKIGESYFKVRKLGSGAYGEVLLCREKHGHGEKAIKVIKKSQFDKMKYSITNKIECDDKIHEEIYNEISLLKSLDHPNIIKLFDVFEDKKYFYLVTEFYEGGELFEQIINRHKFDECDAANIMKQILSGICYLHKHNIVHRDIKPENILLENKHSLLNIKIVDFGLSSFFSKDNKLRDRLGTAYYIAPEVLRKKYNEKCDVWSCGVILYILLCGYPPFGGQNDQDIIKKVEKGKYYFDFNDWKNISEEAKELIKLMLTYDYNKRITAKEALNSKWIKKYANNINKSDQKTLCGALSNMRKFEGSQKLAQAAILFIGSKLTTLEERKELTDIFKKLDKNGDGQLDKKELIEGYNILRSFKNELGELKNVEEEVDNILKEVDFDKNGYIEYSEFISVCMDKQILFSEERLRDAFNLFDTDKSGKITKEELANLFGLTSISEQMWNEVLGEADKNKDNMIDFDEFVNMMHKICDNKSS

[6] = target: Plasmodium falciparum protein kinase 6 (PK6, PF3D7_1337100) (UniProt Q8IDW1); test: PfPK6 kinase inhibitors, biochemical, TCAMS library (AID 1159586); conditions: recombinant PfPK6, Kinase-Glo ATP depletion luminescence
Sequence of Plasmodium falciparum protein kinase 6 (PK6, PF3D7_1337100) (Q8IDW1 1-305): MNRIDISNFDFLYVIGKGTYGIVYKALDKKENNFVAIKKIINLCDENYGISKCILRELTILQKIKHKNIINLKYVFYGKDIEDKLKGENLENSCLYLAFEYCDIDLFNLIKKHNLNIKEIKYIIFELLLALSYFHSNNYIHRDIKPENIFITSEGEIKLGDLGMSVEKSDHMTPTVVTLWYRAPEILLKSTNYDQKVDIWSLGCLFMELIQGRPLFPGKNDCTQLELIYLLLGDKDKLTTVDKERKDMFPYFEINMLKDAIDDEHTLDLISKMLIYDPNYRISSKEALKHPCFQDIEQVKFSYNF

[7] = target: Protein kinase 7 (PK7), Plasmodium falciparum 3D7 (PF3D7_0213400) (UniProt Q7YTF7); test: inhibition of Plasmodium PK7 catalytic activity – biochemical, TCAMS antimalarial set, Kinase-Glo luminescence (AID 1159587); conditions: recombinant PfPK7, Kinase-Glo ATP depletion luminescence
Sequence of Protein kinase 7 (PK7), Plasmodium falciparum 3D7 (PF3D7_0213400) (Q7YTF7 1-343): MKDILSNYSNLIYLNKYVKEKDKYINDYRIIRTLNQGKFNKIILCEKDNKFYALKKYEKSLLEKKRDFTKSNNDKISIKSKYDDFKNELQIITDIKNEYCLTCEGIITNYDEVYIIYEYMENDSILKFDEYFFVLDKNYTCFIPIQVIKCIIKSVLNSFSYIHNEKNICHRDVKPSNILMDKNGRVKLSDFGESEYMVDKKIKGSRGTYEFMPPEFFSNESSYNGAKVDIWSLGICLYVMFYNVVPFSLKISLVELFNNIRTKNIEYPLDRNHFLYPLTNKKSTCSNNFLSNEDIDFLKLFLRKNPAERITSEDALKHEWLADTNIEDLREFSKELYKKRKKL

[8] = target: Calcium-dependent protein kinase 4 (Plasmodium falciparum (isolate 3D7)) (UniProt Q8IBS5); test: PfCDPK4 kinase inhibitors, biochemical, TCAMS library (AID 1159588; cut-off not given, nearly all actives have IC50 up to about 0.91 µM); conditions: recombinant PfCDPK4, Kinase-Glo ATP depletion luminescence
Sequence of Calcium-dependent protein kinase 4 (Plasmodium falciparum (isolate 3D7)) (Q8IBS5 whole entry, looked up): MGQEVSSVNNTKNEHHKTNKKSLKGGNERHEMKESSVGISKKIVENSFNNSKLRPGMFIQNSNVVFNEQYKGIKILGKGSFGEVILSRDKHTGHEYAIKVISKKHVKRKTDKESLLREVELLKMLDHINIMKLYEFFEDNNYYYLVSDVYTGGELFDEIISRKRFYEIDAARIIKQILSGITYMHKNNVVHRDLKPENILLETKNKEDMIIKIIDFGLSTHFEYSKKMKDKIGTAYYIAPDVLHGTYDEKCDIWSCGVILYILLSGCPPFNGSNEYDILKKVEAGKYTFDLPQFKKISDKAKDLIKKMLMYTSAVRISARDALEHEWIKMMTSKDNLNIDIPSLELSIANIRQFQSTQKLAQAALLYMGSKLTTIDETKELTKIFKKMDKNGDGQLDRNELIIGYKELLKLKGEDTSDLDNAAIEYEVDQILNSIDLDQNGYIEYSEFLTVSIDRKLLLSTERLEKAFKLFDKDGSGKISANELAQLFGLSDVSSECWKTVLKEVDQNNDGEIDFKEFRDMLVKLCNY

| Structure (SMILES) | growth inhibition [1] | inhibition [2] | inhibition [3] [%] | growth inhibition [4] | outcome [5] | outcome [6] | outcome [7] | outcome [8] |
| --- | --- | --- | --- | --- | --- | --- | --- | --- |
| CC(C)NCc1cc(Nc2ccnc3cc(Cl)ccc23)ccc1O | 100% (active) | 27% | 6 | 102% (active) | inactive | inactive | inactive | inactive |
| Cc1cc(NC(=O)Nc2ccc3nccc(N4CCN(C)CC4)c3c2)ccc1Br | 100% (active) | 31% | -2 | 101% (active) | inactive | inactive | inactive | inactive |
| Cc1[nH]cc(Br)c(=O)c1-c1ccc(Oc2ccc(OC(F)(F)F)cc2)cc1 | 92% (active) | 22% | -2 | 96% (active) | inactive | inactive | inactive | inactive |
| Cc1cc(NN=Cc2ccccc2Cl)c2cccc(C)c2n1 | 98% (active) | 10% | 2 | 97% (active) | inactive | inactive | inactive | inactive |
| Cc1cc2nc(NC3=NC4(c5ccccn5)N=C(Nc5nc6cc(C)c(C)cc6[nH]5)NC4(c4ccccn4)N3)[nH]c2cc1C (stereo not given) | 62% (active) | 3% | -2 | 87% (active) | inactive | inactive | inactive | inactive |
| O=C(Nc1cccc(OC2CCN(Cc3ccccc3)CC2)c1)Nc1cccc([N+](=O)[O-])c1 | 48% | 10% | 0 | 101% (active) | inactive | inactive | inactive | inactive |
| O=C(Nc1cccc(CN2CCCN(Cc3ncc[nH]3)CC2)c1)c1ccc2ccccc2c1 | 2% | 13% | -1 | 100% (active) | inactive | inactive | inactive | inactive |
| COc1ccccc1NC(=O)Nc1ccc(-c2ccc(-c3nc4ccc(C(F)(F)F)cc4[nH]3)cc2)cc1 | 61% (active) | 52% (active) | 3 | 101% (active) | inactive | inactive | inactive | inactive |
| Nc1nonc1-c1nc2c(-c3cccc(Cl)c3)nccc2n1CCCNC(=O)Cc1ccc(Cl)cc1 | 92% (active) | -4% | -2 | 94% (active) | inactive | inactive | inactive | inactive |
| CCC[C@@H](/C=N/N(C)C(=O)OC(C)(C)C)NC(=O)[C@H](CC(C)C)NC(=O)c1cc2cccc(OC)c2o1 | 61% (active) | 5% | 6 | 88% (active) | inactive | inactive | inactive | inactive |
| O=C1CCCN1CCCNCc1cccc(-c2ccc(-c3nc4ccc(C(F)(F)F)cc4[nH]3)cc2)c1 | 96% (active) | 15% | -3 | 101% (active) | inactive | inactive | inactive | inactive |
| CC(=O)c1ccc(N2CCN(CCC3(c4ccc(Cl)c(Cl)c4)COCN(C(=O)c4ccccc4)C3)CC2)cc1 (stereo not given) | 95% (active) | 12% | 5 | 88% (active) | inactive | inactive | inactive | inactive |
| O=C(Nc1ccc2c(c1)CCC2)c1ccc(N2CCN(c3ccncc3)CC2)cn1 | 58% (active) | 56% (active) | 2 | 99% (active) | inactive | inactive | inactive | inactive |
| COc1cccc2cc(C(=O)N[C@@H](CC(C)C)C(=O)N[C@H](/C=N/NC(=O)OC(C)(C)C)Cc3ccccc3)oc12 | 88% (active) | 11% | 0 | 99% (active) | inactive | inactive | inactive | inactive |
| COC(=O)c1c(NC(=O)c2cccc(C(F)(F)F)c2)sc2c1CCN(Cc1ccccc1)C2 | 61% (active) | 9% | 0 | 84% (active) | inactive | inactive | inactive | inactive |
| COc1cc2c(cc1C(F)(F)F)N(C(=O)Nc1cc(F)cc(-c3cncnc3)c1)CC2 | 52% (active) | 15% | -5 | 97% (active) | inactive | inactive | inactive | inactive |
| COc1ccc(CCNCC(O)c2cccc(Br)c2)c(Cl)c1OC (stereo not given) | 70% (active) | 18% | 0 | 87% (active) | inactive | inactive | inactive | inactive |
| COc1ccccc1-c1sccc1C(=O)NC1(c2cc(Cl)cc(Cl)c2)CCCC1 | 95% (active) | -5% | -3 | 88% (active) | inactive | inactive | inactive | inactive |
| CC(C)NC(C)(C)CN(Cc1ccc(-c2ccc(C(F)(F)F)cc2)cc1)C(=O)Cn1c(CCc2cccc(F)c2F)nc(=O)c2ccccc21 | 68% (active) | 44% | 3 | 94% (active) | inactive | inactive | inactive | inactive |
| O=C(/C=C/c1ccc(Cl)c(Cl)c1)N1CCCC(CCCN2CCC(c3c[nH]c4ccccc34)CC2)C1 (stereo not given) | 15% | 30% | -1 | 89% (active) | inactive | inactive | inactive | inactive |

| Structure (SMILES) | growth inhibition [1] | inhibition [2] | inhibition [3] [%] | growth inhibition [4] | outcome [5] | outcome [6] | outcome [7] | outcome [8] |
| --- | --- | --- | --- | --- | --- | --- | --- | --- |
| CN1CCCC1CNS(=O)(=O)c1ccc(C(=O)NCC2CC2)cc1 (stereo not given) | -7% | 17% | -1 | 91% (active) | inactive | inactive | inactive | inactive |
| CCNc1cc(C)nc(Nc2ccc(NS(=O)(=O)c3cc(OC)ccc3OC)cc2)n1 | 36% | 56% (active) | -1 | 100% (active) | inactive | inactive | inactive | inactive |
| CN1CC[C@@H](Oc2cc(C(=O)NCc3ccc(Cl)c(Cl)c3)ccc2C(F)(F)F)C1 | 4% | 8% | 2 | 88% (active) | inactive | inactive | inactive | inactive |
| Cc1[nH]c(C)c(-c2ccc(-c3ccc(C(F)F)cc3)nc2)c(=O)c1Cl | 96% (active) | 0% | -2 | 97% (active) | inactive | inactive | inactive | inactive |
| CN(C)CCCOc1ccc(CN2CC[C@H](NC(=O)c3ccc(Cl)c(Cl)c3)C2)cc1Br | 34% | 11% | -2 | 101% (active) | inactive | inactive | inactive | inactive |
| CN(C)CCCOc1ccccc1CN1CC[C@H](NC(=O)c2ccc(Cl)c(Cl)c2)C1 | 54% (active) | 42% | -3 | 94% (active) | inactive | inactive | inactive | inactive |
| CN1CCc2cc(NC(=O)c3cc4ccccc4s3)cc(-c3ccccc3)c2CC1 | 11% | 20% | -2 | 91% (active) | inactive | inactive | inactive | inactive |
| c1ccc(Oc2ccc(Nc3ccnc4cc(-c5cccc(CN6CCOCC6)c5)ccc34)cc2)cc1 | 100% (active) | 14% | -1 | 101% (active) | inactive | inactive | inactive | inactive |
| Cc1cccc2[nH]c(-c3ccc(-c4cccc(NC(=O)NCc5ccccc5)c4)cc3)nc12 | 0% | 25% | -6 | 95% (active) | inactive | inactive | inactive | inactive |
| O=C(NCCCN1CCC(N2CCCCC2)CC1)c1ccc2nc(N3CCCCC3)sc2c1 | 20% | 11% | -1 | 89% (active) | inactive | inactive | inactive | inactive |
| Cc1cccc(N2C(N)=NC(N)=NC2(C)C)c1C | -2% | -2% | -6 | 90% (active) | inactive | inactive | inactive | inactive |
| NC(=NCCc1ccc(Cl)c(Cl)c1)c1ccc2ccccc2c1 | 29% | 60% (active) | -3 | 100% (active) | inactive | inactive | inactive | inactive |
| COc1ccc2nccc(N3CCC(SCCNCc4ccc5c(n4)NC(=O)CO5)C3)c2n1 (stereo not given) | 9% | 30% | -2 | 101% (active) | inactive | inactive | inactive | inactive |
| CCOc1c(CNCCCNc2cc(=O)c3ccccc3[nH]2)cc(Br)cc1OC | 18% | 10% | -9 | 80% (active) | inactive | inactive | inactive | inactive |
| Cc1ccc2nc(-c3cc(-c4ccc(CO)cc4)cnc3N)[nH]c2c1 | 6% | 52% (active) | 9 | 95% (active) | inactive | inactive | inactive | inactive |
| CCNc1cc(C(=O)N[C@@H](Cc2ccccc2Cl)[C@H](O)CNC(C)CCCC(C)C)cc(N2CCCCS2(=O)=O)c1 (stereo not given in full) | 62% (active) | 12% | 2 | 97% (active) | inactive | inactive | inactive | inactive |
| CCOC(=O)c1ccc(OCc2ccc(-c3ccccc3)cc2)cc1 | -1% | 18% | 3 | 96% (active) | inactive | inactive | inactive | inactive |
| COc1ccc(-c2ccc(CNCc3ccc(F)cc3)cc2)cc1S(=O)(=O)NCCN1CCCC1 | 33% | 24% | 3 | 98% (active) | inactive | inactive | inactive | inactive |
| COc1ccc(Cl)cc1NC(=O)CN(C)C(=O)c1cnn(-c2ccccc2)n1 | 99% (active) | -6% | -2 | 102% (active) | inactive | inactive | inactive | inactive |
| O=C(/C=C/c1ccc(Cl)c(Cl)c1)NCCCCCN1CCCN(C(=O)Nc2ccc(F)c(Cl)c2)CC1 | 0% | 31% | 1 | 95% (active) | inactive | inactive | inactive | inactive |
